From PubChem BioAssay
SARS PLP yeast: blocks SARS-CoV papain-like protease in a yeast assay; S. cerevisiae expressing SARS-CoV PLpro, growth rescue; Potency, µM (highest dose often 32.9 µM), usual class: activators; 0.19% of 330,000 active; AID 485353; also: nearly all actives have a fitted effect of over 55% in size
Pf growth 48h: P. falciparum growth inhibition at 48 hours (one generation). P. falciparum luciferase growth in erythrocytes, 48 h. Potency, µM (series often up to 28.7 µM), usual class: inhibitors. 5.9% of 310,000 active. AID 504832; active = well fitted inhibition curve with a large enough effect; inconclusive = small, poorly fitted or top-dose-only effect, or another doubt; inactive = no such curve, though single readings can be large or run the other way
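Growth was read as firefly luciferase luminescence after a 48 h, 37 C, 5% CO2 exposure of compounds to reporter-bearing P. falciparum cultures (0.1% parasitemia, 2% hematocrit final) in Albumax-supplemented RPMI 1640.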
RE007 growth inh: less growth of the S. pombe RE007 Vpr strain; S. pombe RE007 Vpr strain, BacTiter-Glo ATP luminescence, 24 h; Potency, µM (titrated, usually from 92.2 µM), most hits filed as inhibitors; 0.21% of 360,000 active; active = well fitted falling curve with a large enough effect; inconclusive = small, poorly fitted or top-dose-only effect; inactive = no such curve, though single readings can be large or run the other way; also: nearly all actives have a fitted effect of over 50% in size
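Fission yeast strain RE007, carrying one chromosomally integrated HIV-1 vpr copy, was seeded at OD 0.01 in PMG+AL medium with 23 nL pinned compound. After 24 h at 30 °C and 99% humidity, viability was read by BacTiter-Glo luminescence.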
NS1 inh: inhibitors of influenza NS1 protein function; Potency, µM (top dose mostly 46.1 µM); 0.4% of 270,000 active; also: actives are rising curves; nearly all actives have a fitted effect of over 50% in size
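Read-out: OD600 growth recovery of NS1-expressing budding yeast. Cells grown overnight at 30C in -URA glucose medium, washed, resuspended and diluted 1:100 in 2% galactose assay medium, pH 6.0. Same strain lacking NS1 served as positive control.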
Pf growth 96h: P. falciparum growth inhibition at 96 hours. P. falciparum luciferase reporter growth, 96 h. Potency, µM (top dose mostly 28.7 µM), usual class: inhibitors. 6.9% of 320,000 active. AID 504834; active = well fitted inhibition curve with a large enough effect; inconclusive = small, poorly fitted or top-dose-only effect, or another doubt; inactive = no such curve, though single readings can be large or run the other way
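Cell-based qHTS: luciferase-tagged P. falciparum in erythrocytes (2% hematocrit, 0.05% parasitemia final) incubated with compounds for 96 hours, 37 C, 5% CO2; luciferase detection reagent then added and luminescence measured.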
Numbers stand for hits; – = inactive; ? = inconclusive; · = no result shown; ! = not active in a repeat. Sampled rows, rich in hits. Any-hit rate of the full collection: about 9.5%. Unless noted, calls follow the shape of the full dose curve.

SMILES	SARS PLP yeast	Pf growth 48h	RE007 growth inh	NS1 inh	Pf growth 96h
CC(NC(=O)CN1C(=O)NC(Cc2ccccc2)(Cc2ccccc2)C1=O)C12CC3CC(CC(C3)C1)C2 (configuration not stated)	–	·	–	–	12µM
CC(O)CNCCNCc1c(OCc2ccccc2)ccc2ccccc12 (configuration not stated)	–	1.85µM	–	–	2.33µM
O=C(NCc1nc2ccccc2[nH]1)C1=C[C@@H](c2ccc3c(c2)OCO3)C[C@@H](OCc2ccc(CO)cc2)O1	–	9.28µM	·	–	?
COc1ccc(C2C3=C(CC(C)(C)CC3=O)Oc3ncn(Cc4ccccc4)c(=N)c32)cc1 (configuration not stated)	–	·	–	–	13.1µM
OCCC1CN(Cc2c(F)cccc2Cl)CCN1C1CCCC1 (configuration not stated)	–	–	–	–	13.1µM
Cn1c(CS(=O)Cc2c(Cl)cccc2Cl)nnc1SCc1c(Cl)cccc1Cl (configuration not stated)	–	?	–	–	4.65µM
Cc1cc(C)cc(NC(=S)N2CCN(S(=O)(=O)c3ccccc3)CC2)c1	–	?	–	–	3.7µM
COc1ccc(/C=C/c2ccc3ccccc3[n+]2C)cc1OC	–	1.2µM	–	–	–
COc1ccc(N(CC(=O)NCc2cccs2)S(=O)(=O)c2ccc(C(C)=O)cc2)cc1	·	·	–	·	·
O=C(COC(=O)CCC1CCCC1)Nc1ccc(F)cc1Cl	–	–	–	·	–
C(=C\c1nc2ccccc2[nH]1)/c1ccccc1	–	–	32µM	–	?
Cc1ccc(C(NC(=O)c2ccccc2)C(Cl)Cl)cc1 (configuration not stated)	–	?	–	–	4.15µM
N#C/C(=C\c1cc(O)c(O)c(O)c1)C(N)=O	–	10µM	–	–	?
CC(=O)Nc1ccc(NC(=O)c2cccc(-c3cc4ccccc4oc3=O)c2)cc1	–	–	–	·	–
O=C(COc1ccc(Br)cc1)NCCO	–	–	–	–	?
CC(C)c1ccc(NC(=O)CSc2n[nH]c(=O)n2-c2cccnc2)cc1	–	–	–	–	13µM
CN(C)c1ccc(/C=C/c2ccc3ccccc3[n+]2C)cc1	–	0.83µM	·	–	?
CC(C)=CCN1CCN(CC#Cc2ccccc2)CC1CCO (configuration not stated)	–	?	–	–	–
Cc1cccc(-n2c(O)c(C=Nc3ccc(O)cc3)c3ccccc3c2=O)n1	–	–	–	–	–
CC(C)c1ccc(CN2C(=O)NC3(CCCCCC3)C2=O)cc1	–	–	–	–	?
Cc1ccc(S(=O)(=O)N2CCOCC2)cc1C(=O)Nc1ccccc1N1CCOCC1	–	–	–	·	–
CCCCCCCNC(=O)C1(CC2CC(c3cccc(Br)c3)=NO2)CCN(C(=O)OC(C)(C)C)CC1 (configuration not stated)	–	?	–	?	4.65µM
CC(=O)Nc1ccc(NC(=O)C(=O)NCC(c2ccco2)N2CCc3ccccc32)cc1 (configuration not stated)	–	13µM	–	·	10µM
Cc1cc(CNC[C@H]2O[C@@H](n3cnc4c(N)ncnc43)[C@H](O)[C@@H]2O)no1	·	·	–	·	·
CCC1(CC)C(=O)N(c2ccccc2)C(=N)N(c2ccccc2)C1=O	·	·	–	·	·
SMILES	SARS PLP yeast	Pf growth 48h	RE007 growth inh	NS1 inh	Pf growth 96h
Cc1ccc(C(=O)N2NC(c3ccc(F)cc3)C3C(=O)N(c4ccc(C)c(C)c4)C(=O)C32)cc1 (configuration not stated)	–	–	–	–	–
Cc1cccc(C)c1OCCCN1CCCC1	–	·	–	–	–
COc1ccccc1N1CCN(C(c2cccs2)c2nnnn2C2CCCC2)CC1 (configuration not stated)	–	13µM	–	–	–
CCOc1ccccc1NC(=O)C(c1ccccc1)N1CCN(C(=O)c2ccco2)CC1 (configuration not stated)	–	9.28µM	–	·	?
COC(=O)C[C@H]1C=C[C@H](NC(=O)Nc2ccccc2F)[C@@H](CO)O1	·	·	–	·	·
CN1CCN(c2ccc(NC(=O)c3ccc(-c4ccc(Br)cc4)o3)cc2)CC1	–	10µM	–	–	–
CCC(C)[C@@H]1NC(=O)N(CCCN2CCCC2=O)C1=O (some centres not stated)	–	–	–	–	–
C/C(=N\NC(=O)c1cccc2ccccc12)c1ccccn1	–	?	?	–	2.1µM
CCOC(=O)C1=C(Nc2cccc(Cl)c2)OCC1=O	–	–	–	–	9.3µM
CCN(CCc1ccccc1)c1ccc2c(c1)C1CC2CCN1Cc1ccccc1 (configuration not stated)	·	·	–	·	·
